# Results as given in paper PMC5540273 (PLoS ONE, 2017).
# Several values for one entry are separate records, joined by “and”; a condition that tells them apart may be missing. Equal entries are not always repeated. Where two headings read alike, the source gives them in different places.
# Assays:
# MYLK4 = conditions: concentration: 1 μM, replicates: in singlicate, n = 1
# MYLK = conditions: concentration: 1 μM, replicates: in singlicate, n = 1
# MYO3A = conditions: concentration: 1 μM, replicates: in singlicate, n = 1
# MYO3B = conditions: concentration: 1 μM, replicates: in singlicate; n = 1
# NDR1 = test system: T1, NDR1; conditions: concentration: 1 μM, replicates: in singlicate, n = 1
# T1 construct: gene STK38
# NDR2 = conditions: concentration: 1 μM, replicates: in singlicate, n = 1
# NEK10 = conditions: concentration: 1 μM, replicates: in singlicate; n = 1
# NEK11 = conditions: concentration: 1 μM, replicates: in singlicate, n = 1
# NEK1 = conditions: concentration: 1 μM, replicates: in singlicate; n = 1
# NEK2 = conditions: concentration: 1 μM, replicates: in singlicate, n = 1
# NEK3 = conditions: concentration: 1 μM, replicates: in singlicate, n = 1
# NEK4 = conditions: concentration: 1 μM, replicates: in singlicate, n = 1
# NEK5 = conditions: concentration: 1 μM, replicates: in singlicate, n = 1
# NEK6 = conditions: concentration: 1 μM, replicates: in singlicate, n = 1
# NEK7 = conditions: concentration: 1 μM, replicates: in singlicate; n = 1
# NEK9 = conditions: concentration: 1 μM, replicates: in singlicate, n = 1
# NIK = test system: T2, NIK; conditions: concentration: 1 μM, replicates: in singlicate, n = 1
# T2 construct: gene MAP3K14
# NIM1 = test system: T3, NIM1; conditions: concentration: 1 μM, replicates: in singlicate; n = 1
# T3 construct: gene MGC42105
# NLK = conditions: concentration: 1 μM, replicates: in singlicate, n = 1
# OSR1 = test system: T4, OSR1; conditions: concentration: 1 μM, replicates: in singlicate, n = 1
# T4 construct: gene OXSR1
# 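Note: KINOMEscan kinase panel screen.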
smiles,measurement,setting,value
FC(F)(F)c1ccc(-c2nn3ncccc3c2-c2ccnc(Nc3cccc(C(F)(F)F)c3)n2)cc1 [GW828205],%Inh,MYLK4,1%
same,%Inh,MYLK,40%
same,%Inh,MYO3A,0%
same,%Inh,MYO3B,0%
same,%Inh,NDR1,19%
same,%Inh,NDR2,0%
same,%Inh,NEK10,0%
same,%Inh,NEK11,0%
same,%Inh,NEK1,0%
same,%Inh,NEK2,0%
same,%Inh,NEK3,15%
same,%Inh,NEK4,0%
same,%Inh,NEK5,0%
same,%Inh,NEK6,0%
same,%Inh,NEK7,0%
same,%Inh,NEK9,0%
same,%Inh,NIK,0%
same,%Inh,NIM1,0%
same,%Inh,NLK,10%
same,%Inh,OSR1,0%
COc1ccc(-c2nc3n(c2-c2ccncc2)CCC3)cc1 [SKF-104493],%Inh,MYLK4; 1 µM,0% and 12%
same,%Inh,MYLK; 1 µM,14% and 8%
same,%Inh,MYO3A; 1 µM,7% and 25%
same,%Inh,MYO3B,0%
same,%Inh,NDR1; 1 µM,22% and 13%
same,%Inh,NDR2; 1 µM,16% and 10%
same,%Inh,NEK10,0%
same,%Inh,NEK11; 1 µM,42% and 13%
same,%Inh,NEK1,0%
same,%Inh,NEK2; 1 µM,0% and 4%
same,%Inh,NEK3; 1 µM,19% and 0%
same,%Inh,NEK4; 1 µM,19% and 0%
same,%Inh,NEK5; 1 µM,0% and 16%
same,%Inh,NEK6; 1 µM,5% and 0%
same,%Inh,NEK7,0%
same,%Inh,NEK9; 1 µM,0% and 23%
same,%Inh,NIK; 1 µM,0% and 6%
same,%Inh,NIM1,19%
same,%Inh,NLK; 1 µM,28% and 64%
same,%Inh,OSR1; 1 µM,2% and 0%
O=c1cc(N2CCOCC2)nc2n(Cc3cccc(Cl)c3)ccn12 [GSK2296823],%Inh,MYLK4,0%
same,%Inh,MYLK,61%
same,%Inh,MYO3A,0%
same,%Inh,MYO3B,0%
same,%Inh,NDR1,8%
same,%Inh,NDR2,0%
same,%Inh,NEK10,0%
same,%Inh,NEK11,0%
same,%Inh,NEK1,0%
same,%Inh,NEK2,10%
same,%Inh,NEK3,3%
same,%Inh,NEK4,16%
same,%Inh,NEK5,2%
same,%Inh,NEK6,0%
same,%Inh,NEK7,2%
same,%Inh,NEK9,3%
same,%Inh,NIK,13%
same,%Inh,NIM1,0%
same,%Inh,NLK,0%
same,%Inh,OSR1,7%
Nc1nc(-c2ccc3c(N)n[nH]c3c2)cc(N2CCC[C@@H](C(=O)Nc3ccccc3)C2)n1.O=C(O)C(F)(F)F.O=C(O)C(F)(F)F [GSK2288359],%Inh,MYLK4,9%
same,%Inh,MYLK,27%
same,%Inh,MYO3A,19%
same,%Inh,MYO3B,0%
same,%Inh,NDR1,1%
same,%Inh,NDR2,5%
same,%Inh,NEK10,0%
same,%Inh,NEK11,0%
same,%Inh,NEK1,0%
same,%Inh,NEK2,0%
same,%Inh,NEK3,2%
same,%Inh,NEK4,0%
same,%Inh,NEK5,13%
same,%Inh,NEK6,0%
same,%Inh,NEK7,0%
same,%Inh,NEK9,15%
same,%Inh,NIK,0%
same,%Inh,NIM1,8%
same,%Inh,NLK,0%
same,%Inh,OSR1,3%
Cl.c1ccc(Cn2ncc3cc(Nc4ncnc5ccccc45)ccc32)cc1 [GW273749],%Inh,MYLK4,37%
same,%Inh,MYLK,8%
same,%Inh,MYO3A,14%
same,%Inh,MYO3B,0%
same,%Inh,NDR1,12%
same,%Inh,NDR2,0%
same,%Inh,NEK10,0%
same,%Inh,NEK11,0%
same,%Inh,NEK1,0%
same,%Inh,NEK2,5%
same,%Inh,NEK3,2%
same,%Inh,NEK4,0%
same,%Inh,NEK5,18%
same,%Inh,NEK6,0%
same,%Inh,NEK7,1%
same,%Inh,NEK9,15%
same,%Inh,NIK,0%
same,%Inh,NIM1,3%
same,%Inh,NLK,0%
same,%Inh,OSR1,10%
Cn1ccc2ncnc(Oc3ccc(NC(=O)Nc4cccnc4)c(Cl)c3)c21,%Inh,MYLK4,0%
same,%Inh,MYLK,0%
same,%Inh,MYO3A,0%
same,%Inh,MYO3B,1%
same,%Inh,NDR1,0%
same,%Inh,NDR2,14%
same,%Inh,NEK10,0%
same,%Inh,NEK11,0%
same,%Inh,NEK1,0%
same,%Inh,NEK2,0%
same,%Inh,NEK3,9%
same,%Inh,NEK4,0%
same,%Inh,NEK5,0%
same,%Inh,NEK6,8%
same,%Inh,NEK7,0%
same,%Inh,NEK9,3%
same,%Inh,NIK,0%
same,%Inh,NIM1,0%
same,%Inh,NLK,0%
same,%Inh,OSR1,7%
CC(=O)Nc1n[nH]c2ncc(-c3ccccc3)cc12 [SB-548492],%Inh,MYLK4,28%
same,%Inh,MYLK,23%
same,%Inh,MYO3A,25%
same,%Inh,MYO3B,0%
same,%Inh,NDR1,8%
same,%Inh,NDR2,17%
same,%Inh,NEK10,0%
same,%Inh,NEK11,18%
same,%Inh,NEK1,0%
same,%Inh,NEK2,9%
same,%Inh,NEK3,20%
same,%Inh,NEK4,25%
same,%Inh,NEK5,5%
same,%Inh,NEK6,8%
same,%Inh,NEK7,19%
same,%Inh,NEK9,7%
same,%Inh,NIK,3%
same,%Inh,NIM1,100%
same,%Inh,NLK,24%
same,%Inh,OSR1,9%
Fc1cccc(COc2ccc(Nc3ncnc4cc[nH]c34)cc2Cl)c1,%Inh,MYLK4,8%
same,%Inh,MYLK,10%
same,%Inh,MYO3A,4%
same,%Inh,MYO3B,29%
same,%Inh,NDR1,24%
same,%Inh,NDR2,8%
same,%Inh,NEK10,0%
same,%Inh,NEK11,0%
same,%Inh,NEK1,0%
same,%Inh,NEK2,12%
same,%Inh,NEK3,12%
same,%Inh,NEK4,3%
same,%Inh,NEK5,16%
same,%Inh,NEK6,11%
same,%Inh,NEK7,9%
same,%Inh,NEK9,10%
same,%Inh,NIK,9%
same,%Inh,NIM1,48%
same,%Inh,NLK,0%
same,%Inh,OSR1,21%
O=C(Nc1n[nH]c2nc(-c3ccco3)c(Br)cc12)c1ccc(CN2CCCC2)cc1.O=C(O)[C@H](O)[C@@H](O)C(=O)O [SB-742352],%Inh,MYLK4,5%
same,%Inh,MYLK,83%
same,%Inh,MYO3A,0%
same,%Inh,MYO3B,8%
same,%Inh,NDR1,0%
same,%Inh,NDR2,0%
same,%Inh,NEK10,0%
same,%Inh,NEK11,0%
same,%Inh,NEK1,0%
same,%Inh,NEK2,6%
same,%Inh,NEK3,0%
same,%Inh,NEK4,0%
same,%Inh,NEK5,0%
same,%Inh,NEK6,0%
same,%Inh,NEK7,10%
same,%Inh,NEK9,0%
same,%Inh,NIK,0%
same,%Inh,NIM1,0%
same,%Inh,NLK,0%
same,%Inh,OSR1,0%
Fc1cccc(COc2ccc(Nc3ncnc4nn5ccccc5c34)cc2Cl)c1 [GW689066],%Inh,MYLK4,0%
same,%Inh,MYLK,0%
same,%Inh,MYO3A,18%
same,%Inh,MYO3B,0%
same,%Inh,NDR1,55%
same,%Inh,NDR2,0%
same,%Inh,NEK10,0%
same,%Inh,NEK11,11%
same,%Inh,NEK1,0%
same,%Inh,NEK2,0%
same,%Inh,NEK3,0%
same,%Inh,NEK4,0%
same,%Inh,NEK5,0%
same,%Inh,NEK6,0%
same,%Inh,NEK7,0%
same,%Inh,NEK9,4%
same,%Inh,NIK,0%
same,%Inh,NIM1,13%
same,%Inh,NLK,7%
same,%Inh,OSR1,3%
CC(C)(C)c1ccc(-n2cnc3c(N)ncnc32)cc1 [SKF-97263],%Inh,MYLK4,3%
same,%Inh,MYLK,8%
same,%Inh,MYO3A,1%
same,%Inh,MYO3B,8%
same,%Inh,NDR1,0%
same,%Inh,NDR2,0%
same,%Inh,NEK10,0%
same,%Inh,NEK11,0%
same,%Inh,NEK1,0%
same,%Inh,NEK2,0%
same,%Inh,NEK3,0%
same,%Inh,NEK4,19%
same,%Inh,NEK5,10%
same,%Inh,NEK6,0%
same,%Inh,NEK7,16%
same,%Inh,NEK9,14%
same,%Inh,NIK,0%
same,%Inh,NIM1,9%
same,%Inh,NLK,26%
same,%Inh,OSR1,16%
CNc1nccc(-c2c(-c3ccc(F)cc3)ncn2C2CCN(C)CC2)n1 [SB-222903],%Inh,MYLK4,0%
same,%Inh,MYLK,0%
same,%Inh,MYO3A,0%
same,%Inh,MYO3B,19%
same,%Inh,NDR1,33%
same,%Inh,NDR2,17%
same,%Inh,NEK10,0%
same,%Inh,NEK11,0%
same,%Inh,NEK1,0%
same,%Inh,NEK2,0%
same,%Inh,NEK3,17%
same,%Inh,NEK4,0%
same,%Inh,NEK5,0%
same,%Inh,NEK6,0%
same,%Inh,NEK7,0%
same,%Inh,NEK9,0%
same,%Inh,NIK,31%
same,%Inh,NIM1,0%
same,%Inh,NLK,83%
same,%Inh,OSR1,0%
CC(C)(C)OC(=O)NC1CCCN(c2cc(-c3ccc4c(N)n[nH]c4c3)nc(N)n2)C1 (stereo not drawn) [GSK2286096],%Inh,MYLK4,0%
same,%Inh,MYLK,0%
same,%Inh,MYO3A,0%
same,%Inh,MYO3B,0%
same,%Inh,NDR1,21%
same,%Inh,NDR2,0%
same,%Inh,NEK10,0%
same,%Inh,NEK11,0%
same,%Inh,NEK1,0%
same,%Inh,NEK2,7%
same,%Inh,NEK3,3%
same,%Inh,NEK4,13%
same,%Inh,NEK5,2%
same,%Inh,NEK6,0%
same,%Inh,NEK7,0%
same,%Inh,NEK9,2%
same,%Inh,NIK,0%
same,%Inh,NIM1,9%
same,%Inh,NLK,27%
same,%Inh,OSR1,0%
COc1ccc(-c2oc3ncnc(N)c3c2-c2ccc(OC)cc2)cc1 [SB-589132],%Inh,MYLK4,9%
same,%Inh,MYLK,18%
same,%Inh,MYO3A,25%
same,%Inh,MYO3B,0%
same,%Inh,NDR1,15%
same,%Inh,NDR2,37%
same,%Inh,NEK10,49%
same,%Inh,NEK11,45%
same,%Inh,NEK1,9%
same,%Inh,NEK2,5%
same,%Inh,NEK3,17%
same,%Inh,NEK4,20%
same,%Inh,NEK5,31%
same,%Inh,NEK6,0%
same,%Inh,NEK7,0%
same,%Inh,NEK9,19%
same,%Inh,NIK,33%
same,%Inh,NIM1,37%
same,%Inh,NLK,4%
same,%Inh,OSR1,0%
Cc1cccc(-c2nc(Nc3ccc4[nH]nnc4c3)c3ccccc3n2)n1 [GW867587],%Inh,MYLK4,1%
same,%Inh,MYLK,0%
same,%Inh,MYO3A,0%
same,%Inh,MYO3B,0%
same,%Inh,NDR1,0%
same,%Inh,NDR2,6%
same,%Inh,NEK10,0%
same,%Inh,NEK11,0%
same,%Inh,NEK1,0%
same,%Inh,NEK2,0%
same,%Inh,NEK3,22%
same,%Inh,NEK4,0%
same,%Inh,NEK5,2%
same,%Inh,NEK6,0%
same,%Inh,NEK7,0%
same,%Inh,NEK9,0%
same,%Inh,NIK,21%
same,%Inh,NIM1,0%
same,%Inh,NLK,0%
same,%Inh,OSR1,0%
